Test results reported in PubChem BioAssay AID933 (National Center for Advancing Translational Sciences (NCATS), 2009).
Records with an inconclusive call do not appear. Unmarked numbers belong to inactive results. Activity calls are given as the source filed them. The call rests on the fitted dose curve; in most records, active means well fitted activation curve with a large enough effect in the signal ratio, with a control signal flat; inconclusive means small, poorly fitted or top-dose-only effect, or a change in a side signal; inactive means flat fitted curve, though single readings scatter; the % refers to the signal ratio.

The molecules below were run against Thyrotropin receptor (Homo sapiens) (UniProt P16473) (assay: Secondary Concentration-Response Assay for Agonists of the Thyroid Stimulating Hormone Receptor: HTRF Activity Detection). Settings: HEK293-TSHR cells, cAMP HTRF ratio, 30 min; series mostly up to 91.7 µM; activation: at the top concentration.
In short: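 cAMP accumulation was detected by antibody-based HTRF, excitation 330 nm, emissions 615 and 660 nm. Compounds acted for 30 min at room temperature on stably TSHR-transfected HEK 293 cells, with phosphodiesterase inhibitor RO 20-1724 (100 uM) in the medium.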
Potency means the concentration at half of the fitted maximal effect.
Wherever activation is given: % of control where 0% means no effect.

Sequence of Thyrotropin receptor (Homo sapiens) (P16473 whole entry, looked up): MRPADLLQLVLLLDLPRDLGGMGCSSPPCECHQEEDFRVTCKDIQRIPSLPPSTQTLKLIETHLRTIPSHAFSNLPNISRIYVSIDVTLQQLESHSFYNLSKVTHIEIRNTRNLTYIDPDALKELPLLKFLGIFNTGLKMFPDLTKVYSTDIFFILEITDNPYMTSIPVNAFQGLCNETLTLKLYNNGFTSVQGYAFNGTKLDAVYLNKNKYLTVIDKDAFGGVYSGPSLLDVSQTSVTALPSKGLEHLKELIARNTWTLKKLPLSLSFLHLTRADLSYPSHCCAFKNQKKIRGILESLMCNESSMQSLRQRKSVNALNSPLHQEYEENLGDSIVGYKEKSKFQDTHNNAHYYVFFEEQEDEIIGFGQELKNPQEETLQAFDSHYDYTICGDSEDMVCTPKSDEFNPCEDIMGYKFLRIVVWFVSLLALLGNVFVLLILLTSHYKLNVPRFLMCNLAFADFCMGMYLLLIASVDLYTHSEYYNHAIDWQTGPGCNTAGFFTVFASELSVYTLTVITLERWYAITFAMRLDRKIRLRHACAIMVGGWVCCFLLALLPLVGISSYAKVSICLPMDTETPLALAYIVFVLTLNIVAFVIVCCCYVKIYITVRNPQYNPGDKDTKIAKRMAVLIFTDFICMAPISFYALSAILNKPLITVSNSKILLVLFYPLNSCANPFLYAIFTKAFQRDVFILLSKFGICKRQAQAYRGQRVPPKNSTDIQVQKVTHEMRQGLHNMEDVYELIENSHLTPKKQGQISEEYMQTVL

Compound	activation	Potency
COc1cc(C2Nc3ccccc3C(=O)N2Cc2ccccc2)ccc1OCc1ccc(NC(C)=O)cc1 (stereo unspecified)	8.19%	–
CC(C)CC(=O)Nc1cccc(-c2cn3ccsc3n2)c1	0.105% [at 0.00035 µM]	–
Cc1occc1-c1nnc(SCC(=O)NCc2ccco2)n1CC(C)C	0.131% [at 0.00035 µM]	–
O=C1c2ccccc2NC(c2ccccc2OCc2ccccc2)N1Cc1ccco1 (stereo unspecified)	1.72%	–
Cc1ccccc1N1CCN(c2ncnc3c2cnn3Cc2ccc(Cl)cc2)CC1	-0.314% [at 0.00035 µM]	–
COc1cccc(CN2C(=O)c3ccccc3NC2c2ccc(OC)c(COc3ccc(NC(C)=O)cc3)c2)c1 (stereo unspecified)	–	6.31 µM (active)
Oc1ccccc1Cn1c(-c2ccccc2O)nc2ccccc21	-0.344% [at 0.00035 µM]	–
CCCN1C(=O)c2ccccc2NC1c1ccc(OC)c(COc2ccc([N+](=O)[O-])c(C)c2)c1 (stereo unspecified)	1.36%	–
COc1ccc(C2Nc3ccccc3C(=O)N2Cc2ccccc2)cc1COc1cccc(C(F)(F)F)c1 (stereo unspecified)	6.58%	–
COc1ccc(C2Nc3ccccc3C(=O)N2Cc2ccccc2C)cc1COc1ccc(NC(C)=O)cc1 (stereo unspecified)	14.3%	–
CC(=O)Nc1ccc(OCc2cccc(-c3nc4ccccc4c(=O)n3Cc3ccco3)c2)cc1	6.74%	–
COC(=O)COc1ccc(Cl)cc1C1Nc2ccccc2C(=O)N1c1ccc(OC)cc1 (stereo unspecified)	3.2%	–
CCC(C)(C)n1nnnc1CN(Cc1ccco1)Cc1cc2cc3c(cc2[nH]c1=O)OCO3	0.108% [at 0.00035 µM]	–
COc1ccc(-c2nc3cccc(OC)c3c(=O)n2Cc2ccccc2)cc1COc1ccc(NC(C)=O)cc1	28.9%	–
COc1ccc(C2Nc3ccccc3C(=O)N2c2ccc(Cl)cc2)cc1COc1ccc(NC(C)=O)cc1 (stereo unspecified)	8.76%	–
COc1ccc(C(=O)N(Cc2ccccc2)Cc2ccccc2)c(O)c1	–	25.1 µM (active)
COc1ccc(C2Nc3ccc(Cl)cc3C(=O)N2Cc2ccccc2)cc1COc1ccc(NC(C)=O)cc1 (stereo unspecified)	–	14.1 µM (active)
COc1ccc(C2Nc3ccccc3C(=O)N2CCc2ccccc2)cc1COc1ccc(NC(C)=O)cc1 (stereo unspecified)	–	7.94 µM (active)

Compound	activation	Potency
COc1ccc(C2Nc3ccccc3C(=O)N2c2cccc3ccccc23)cc1COc1c(C)cccc1C (stereo unspecified)	1.6%	–
COc1ccc(C2Nc3ccccc3C(=O)N2Cc2ccccc2)cc1COc1ccc(Cl)cc1Cl (stereo unspecified)	1.07%	–
O=C1c2ccccc2NC(c2ccc(OCc3ccccc3)c(OCc3ccccc3)c2)N1Cc1ccco1 (stereo unspecified)	1.04%	–
COc1ccc(CN(Cc2ccccc2)S(=O)(=O)c2ccccc2)cc1COc1ccc(NC(C)=O)cc1	12.9%	–
COc1ccc(S(=O)(=O)NCCC(=O)NCc2ccc(F)cc2)cc1	-0.0801% [at 0.00035 µM]	–
COc1cc(C2Nc3ccccc3C(=O)N2c2ccccc2OC)ccc1O (stereo unspecified)	1.38%	–
COc1ccc(C2=Nn3c(nnc3-c3ccccc3OC)SC2)cc1OC	7.27%	–
COc1ccc(C2Nc3ccccc3C(=O)N2Cc2cccc(-c3ccccc3)c2)cc1COc1ccc(NC(C)=O)cc1 (stereo unspecified)	–	2.24 µM (active)
COc1ccc(C(=O)N(Cc2cccs2)Cc2cccs2)c(O)c1	–	15.8 µM (active)
O=C(CN(Cc1ccc(F)cc1)S(=O)(=O)c1ccccc1)N1CCCCC1	0.34% [at 0.00035 µM]	–
COc1ccc(-c2cc(C(F)(F)F)nc(SCCC(=O)N3CCOCC3)n2)cc1	0.123% [at 0.00035 µM]	–
COc1cc(C2Nc3ccccc3C(=O)N2c2ccc3c(c2)OCCO3)ccc1OCC(C)C (stereo unspecified)	1%	–
COC(=O)c1cc(NC2c3ccccc3C(=O)N2c2cccnc2)cc(C(=O)OC)c1 (stereo unspecified)	-0.103% [at 0.00035 µM]	–
O=c1c2ccccc2nc(-c2ccccc2O)n1Cc1ccccc1	4.17%	–
COc1ccc(C(=O)N(Cc2ccco2)Cc2cccs2)cc1	4.57%	–
CS(=O)(=O)N1CCN(C(=O)c2cc(-c3cccs3)nc3ccccc23)CC1	0.0393% [at 0.00035 µM]	–
CCOC(=O)COc1ccccc1C1Nc2ccccc2C(=O)N1c1cccc(Cl)c1 (stereo unspecified)	4.3%	–
COc1ccc(N2C(=O)c3ccccc3NC2c2ccc(OC)c(COc3ccccc3F)c2)cc1 (stereo unspecified)	1.29%	–
